According to PubChem BioAssay AID489008 (National Center for Advancing Translational Sciences (NCATS), 2010):
Records with an inconclusive call do not appear. Activity calls are given as the source filed them. Calls come from the whole dose curve; as a rule, active = well fitted inhibition curve with a large enough effect; inconclusive = small, poorly fitted or top-dose-only effect; inactive = flat fitted curve, though single readings scatter.

target: Ferritin light chain (Equus caballus) (UniProt P02791); experiment: Confirmation Assay for Identification of Novel General Anesthetics; conditions: apoferritin 1-aminoanthracene fluorescence displacement; note: nearly all actives have a fitted effect of over 40% in size
How it was run: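 Horse apoferritin (10 uM) pre-loaded with 1-AMA (50% saturated, PBS) exposed to compounds 10 min at room temperature; loss of 1-AMA fluorescence (380/535 nm) scaled between free and bound ligand, curves fitted with Hill equation.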
Potency is the fitted concentration of half-maximal effect.

Ferritin light chain (Equus caballus), sequence (P02791 2-175 limits assumed): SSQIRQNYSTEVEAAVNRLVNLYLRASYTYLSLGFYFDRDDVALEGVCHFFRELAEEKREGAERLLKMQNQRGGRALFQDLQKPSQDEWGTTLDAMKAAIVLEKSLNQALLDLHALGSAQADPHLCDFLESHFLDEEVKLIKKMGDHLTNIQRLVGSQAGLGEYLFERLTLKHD

Potency, active:
Cc1ccccc1Cn1c(C)cc(C)c(C#N)c1=O 15.8 µM
O=C(NCc1ccccc1)Nc1cccn(Cc2ccccc2)c1=O 8.91 µM
O=C(c1csc2ccccc12)N1CCCCCC1 31.6 µM
O=C(CCl)Nc1ccc(N2CCCCCC2)cc1 15.8 µM
O=C1NC2(CCCCCC2)Oc2ccccc21 20 µM
CCCCSC(=O)Nc1ccccc1 7.08 µM
Cc1csc(OCC(=O)Nc2ccc(C)c(C)c2)n1 17.8 µM
O=C(Cc1cccc2ccccc12)N1CCCc2ccccc21 17.8 µM
Cc1ccc(C(=O)N2CCCc3ccccc32)c(F)c1F 22.4 µM
O=C(CSc1ccccn1)C12CC3CC(CC(C3)C1)C2 6.31 µM
O=C(CSCCO)Nc1ccc(C2CCCCC2)cc1 20 µM
Cc1cccc(NC(=O)N2CCCCCC2)c1C 8.91 µM
O=C(NC1CCCCC1)C(=S)NCc1ccccc1 15.8 µM
Oc1ccc(C(=S)N2CCCCCC2)cc1 14.1 µM
O=C1CC2(CCCC2)CC(=O)N1c1ccccc1 15.8 µM
O=c1sc2ccccc2c(=O)n1Cc1ccccc1F 8.91 µM
COc1cc(C(=O)O[C@@H]2CC3CC[C@]2(C)C3(C)C)ccc1O 14.1 µM
CC1CCCC(NC(=O)COC(=O)CCc2ccccc2)C1C (centres undefined) 25.1 µM
COc1cccc(CNc2ccc(C)c(Cl)c2)c1 11.2 µM
COc1ccc(-c2ccc(=O)n(CC(=O)NCc3ccco3)n2)cc1 14.1 µM
O=C(COC(=O)CC1CC2CCC1C2)NC(=O)NCc1ccco1 (centres undefined) 22.4 µM
O=C(NC1C2CC3CC(C2)CC1C3)c1ccc(Br)o1 (centres undefined) 11.2 µM
Fc1ccccc1CSc1nc2ccccc2[nH]1 15.8 µM
O=C(CCC(=O)c1ccc(Cl)cc1)OCC(=O)c1ccccc1 17.8 µM
N/C(=N\OC(=O)Cc1ccc(-c2ccccc2)cc1)c1ccncc1 31.6 µM
CCCCCc1ccc(C2=NNC(=O)CC2)cc1 28.2 µM
O=S(=O)(NCCC1=CCCCC1)c1ccc(F)cc1 8.91 µM
CN(C(=O)c1cncc(Br)c1)C1C2CC3CC(C2)CC1C3 (centres undefined) 12.6 µM
CC1CCCC(C)N1C(=O)COc1ccccc1F (centres undefined) 17.8 µM
O=S(=O)(NCCc1ccccc1)c1ccc(Br)s1 31.6 µM
O=S1(=O)CCOCCCN1Cc1ccccc1Br 12.6 µM
O=C(COC(=O)CCc1ccccc1)NC12CC3CC(CC(C3)C1)C2 8.91 µM
O=S(N1CCc2ccccc21)C12CC3CC(CC(C3)C1)C2 (centres undefined) 12.6 µM
CC(C)c1ccc(NC(=O)C2CC3CCC2C3)cc1 (centres undefined) 31.6 µM
O=c1c2c3c(sc2ncn1-n1cccc1)CCCCC3 10 µM
O=C(CCc1ccccc1)Nc1cc(Cl)ccc1O 6.31 µM
Nn1cnc2sc3c(c2c1=O)CCC3 31.6 µM
CNc1nc(C23CC4CC(CC(C4)C2)C3)cs1 15.8 µM
CCC(CC)C(=O)Nc1ccc(Cl)c(Cl)c1 14.1 µM
